We go through twelve compounds from PubChem BioAssay (EPA / NIEHS).

The structures appear in SMILES notation. Where “and” joins values, the source holds several entries; their conditions need not be identical. Equal values may be shown once. Inconclusive results are not listed. More than one record can exist for a structure, and the calls need not agree. Calls of active or inactive are those of the source. How the source made its calls, unless noted: active means hit-call score of the fitted dose curve at least 0.9, where 1 is the maximum; inconclusive means response in the unintended direction; inactive means score below 0.9.

Experiment [1] addresses Peroxisome proliferator-activated receptor gamma (Homo sapiens) (UniProt P37231). Briefly: ATG_hPPARg_XSP2: Attagene TRANS-FACTORIAL Multi-Species (XSP2) HepG2 Assay for human Peroxisome Proliferator-activated Receptor gamma (PPARg) (AID 2283829).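 Further: actives raise reporter mRNA above DMSO so AC50 reflects PPARg activation.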 The method in brief: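 Human HepG2 cells carried transiently transfected Gal4 reporter units and were treated with chemical for 24 h alongside androgen-receptor stimulants (3 nM 6-alpha-fluorotestosterone, 1.5 nM norgestrel). Reporter transcripts were detected by RT-PCR with capillary electrophoresis, analysed in the positive direction against DMSO.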

The target of experiment [2] is mouse Peroxisome Proliferator-activated Receptor gamma (PPARg), Pparg (gene 19016) (UniProt P37238). Briefly: ATG_mPPARg_XSP2: Attagene TRANS-FACTORIAL Multi-Species (XSP2) HepG2 Assay for mouse Peroxisome Proliferator-activated Receptor gamma (PPARg) (AID 2283830).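 Further: hits are gains in reporter mRNA above DMSO so AC50 marks activation.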 The gist of the method:
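Multiplexed TRANS reporter readout: after 24 h chemical exposure of transfected HepG2 cells (with 3 nM 6-alpha-fluorotestosterone, 1.5 nM norgestrel present), RNA reverse-transcribed, amplified, 6-FAM-labelled and resolved by capillary electrophoresis; mouse PPARg-Gal4 induction scored against DMSO.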

In experiment [3] the target is Nuclear receptor subfamily 1 group I member 2 (Mus musculus) (UniProt O54915). In words: ATG_mPXR_XSP2: Attagene TRANS-FACTORIAL Multi-Species (XSP1) HepG2 Assay for mouse Pregnane X Receptor (PXR) (AID 2283831). The method in brief:
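Fluorescence signals from capillary electrophoresis of RT-PCR-amplified reporter mRNA give the readout, gain-of-signal versus DMSO. Transfected HepG2 cells, 24 h dosing, medium contained 3 nM 6-alpha-fluorotestosterone and 1.5 nM norgestrel.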

In experiment [4] the target is zebrafish Thyroid Hormone Receptor alpha (TRa), thraa (gene 30670) (UniProt Q98867). In words: ATG_zfTRa_XSP2: Attagene TRANS-FACTORIAL Multi-Species (XSP1) HepG2 Assay for zebrafish Thyroid Hormone Receptor alpha (TRa) (AID 2283832).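 Further: actives raise zebrafish TRa-Gal4 reporter transcript above DMSO baseline.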 As to the method: (§1) ATG_XSP2_multi-species_TRANS is a cell-based, multiplexed assay created by modifying the existing Attagene TRANS-FACTORIAL system to include a panel of nuclear receptors from some or all the following species: human (Homo sapiens), mouse (Mus musculus), frog (Xenopus laevis), zebrafish (Danio rerio), chicken (Gallus gallus), and turtle (Chrysemys picta). The ECOTOX-FACTORIAL format uses HepG2, a human liver cell line, with measurements taken at 24 hours after chemical dosing in a 24-well plate. Xsp2 included 3 nM 6-alpha-fluorotestosterone and 1.5 nM norgestrel to stimulate the androgen receptor.ATG_zfTRa_XSP2 is one of 29 assay components measured or calculated from the ATG_XSP2_multi-species_TRANS assay. It is designed to make measurements of mRNA induction, a form of inducible reporter, as detected with fluorescence intensity signals by Reverse transcription polymerase chain reaction (RT-PCR) and Capillary electrophoresis technology.The assay endpoint ATG_zfTRa_XSP2 was analyzed in the positive analysis fitting direction relative to DMSO as the negative control and baseline of activity. Using a type of inducible reporter, measures of mRNA for gain-of-signal activity can be used to understand the reporter gene at the transcription factor-level as they relate to the gene TR. Furthermore, this assay endpoint can be referred to as a primary readout, because this assay has produced multiple assay endpoints where this one serves a reporter gene function. To generalize the intended target to other relatable targets, this assay endpoint is annotated to the nuclear receptor intended target family, where the subfamily is non-steroidal.
(§2) Human liver HepG2 cells are transiently transfected with multiple reporter transcription units (MRTUs) in 6-well plates using FuGene 6 reagent (Roche; 3 ml FuGene/1 mg DNA). The MRTU constructs are regulated by a cis-regulating element (promoter). […] A major difference between the CIS and TRANS system is that in CIS activities of endogenous TFs are measured, whereas the TRANS assay evaluates changes in activities of exogenous, chimeric NR-Gal4 proteins. […] At the end of 24 hour incubation, total RNA was isolated using TriZol reagent (Invitrogen). The isolated RNA is then reverse-transcribed using oligo(dT) primer and Mo-MLV reverse transcriptase (Invitrogen) with DNAse I (Ambion) treatment for 30 min. The one-tenth of the produced cDNA was amplified by PCR using Taq DNA polymerase (Invitrogen) and two reporter sequence-specific primers. The PCR products were fluorescently labeled by primer extension with 6-arboxyfluorescein (6-FAM) 5'-labeled reporter sequence-specific primer (2 min at 95 C, 20 s at 68 C and 10 min at 72 C) and these products were digested with 5U of HpaI (New England Biolabs) for 2h at 37 C. The fragments were purified using Qiaquick PCR columns (Qiagen), analyzed on an ABI 3130xL genetic analyzer (Applied Biosystems) with peak positions identified by using a set of X-rhodamine (ROX)-labeled MapMarker1000 molecular weight standards (BioVentures). The raw capillary electrophoresis data was processed using Attagraph software (Attagene).

For experiment [5], the system named is zebrafish Peroxisome Proliferator-activated Receptor gamma (PPARg), gene 557037. Briefly: ATG_zfPPARg_XSP2: Attagene TRANS-FACTORIAL Multi-Species (XSP2) HepG2 Assay for zebrafish Peroxisome Proliferator-activated Receptor gamma (PPARg) (AID 2283833).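 Further: actives increase reporter signal over DMSO so AC50 reflects activation.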 The gist of the method: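 HepG2, transient MRTU transfection, 24 h compound; zfPPARg-GAL4 reporter mRNA by RT-PCR + capillary electrophoresis; gain-of-signal vs DMSO.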

The nature of experiment [6]: ATG_M_61_XSP2: Attagene TRANS-FACTORIAL Multi-Species (XSP2) HepG2 Assay for M61 Transcription Factor (Internal Marker) (AID 2283835; active means hit-call score of the fitted dose curve at least 0.9, where 1 is the maximum; inactive means score below 0.9;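 further: reporter mRNA of an internal background marker read by RT-PCR and capillary electrophoresis; active means a rise in signal above the DMSO baseline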). The method in brief:
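Signal was mRNA induction detected as fluorescence after RT-PCR and capillary electrophoresis, analysed in the gain direction with DMSO as baseline. HepG2 cells transiently carrying reporter constructs received chemicals for 24 h.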

Experiment [7] addresses zebrafish Thyroid Hormone Receptor beta (TRb), thrb (gene 30607) (UniProt Q9PVE4). Briefly: ATG_zfTRb_XSP2: Attagene TRANS-FACTORIAL Multi-Species (XSP1) HepG2 Assay for zebrafish Thyroid Hormone Receptor beta (TRb) (AID 2283836). The procedure: as §1, with “receptor.ATG_zfTRb_XSP2” for “receptor.ATG_zfTRa_XSP2”, “ATG_zfTRb_XSP2” for “ATG_zfTRa_XSP2”
as §2

The nature of experiment [8]: ATG_XTT_Cytotoxicity_XSP2: Cytotoxicity Assessment in the Attagene TRANS-FACTORIAL Multi-Species (XSP2) HepG2 Assay (AID 2283837). The gist of the method:
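XTT-based cell number read-out in human HepG2 liver cells carrying transfected reporter units, measured 24 h after chemical dosing. Activity is signal loss versus DMSO baseline.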

The target of experiment [9] is human Thyroid hormone Receptor alpha (TRa), THRA (gene 7067) (UniProt P10827). Briefly: ATG_hTRa_XSP2: Attagene TRANS-FACTORIAL Multi-Species (XSP2) HepG2 Assay for human Thyroid hormone Receptor alpha (TRa) (AID 2283838). The method in brief: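 Reporter transcripts were read by RT-PCR with fluorescent primer extension, HpaI digestion and capillary electrophoresis. These came from HepG2 cells carrying multiplexed TRa-Gal4 TRANS constructs, harvested 24 hours after dosing. The medium also held 6-alpha-fluorotestosterone (3 nM) and norgestrel (1.5 nM), and increases were fitted against DMSO.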

The target in experiment [10] is frog Thyroid hormone Receptor alpha (TRa), thra-a (gene 397942) (UniProt P15204). Briefly: ATG_frTRa_XSP2: Attagene TRANS-FACTORIAL Multi-Species (XSP2) HepG2 Assay for frog Thyroid hormone Receptor alpha (TRa) (AID 2283839).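 On AC50: AC50 reflects induction of frog TRa-driven reporter mRNA above DMSO baseline.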 The method in brief:
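Chimeric frog TRα-GAL4 activity in human liver cells measures reporter transcript induction 24 h post-dose. Detection uses RT-PCR, HpaI-digested labelled products and fluorescence capillary electrophoresis; DMSO serves as negative control.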

Chain of zebrafish Thyroid Hormone Receptor beta (TRb), thrb (gene 30607) (Q9PVE4 whole entry, looked up): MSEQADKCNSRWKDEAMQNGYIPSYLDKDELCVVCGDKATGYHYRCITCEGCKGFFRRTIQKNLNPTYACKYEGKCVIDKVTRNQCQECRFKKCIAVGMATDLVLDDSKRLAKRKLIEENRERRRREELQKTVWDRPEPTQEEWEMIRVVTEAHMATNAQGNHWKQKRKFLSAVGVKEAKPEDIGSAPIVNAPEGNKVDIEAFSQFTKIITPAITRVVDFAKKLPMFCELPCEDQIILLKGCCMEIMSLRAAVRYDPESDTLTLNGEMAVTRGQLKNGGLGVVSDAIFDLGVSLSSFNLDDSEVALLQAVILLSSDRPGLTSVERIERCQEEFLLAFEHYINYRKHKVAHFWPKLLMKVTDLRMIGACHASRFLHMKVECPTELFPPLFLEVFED
Chain of mouse Peroxisome Proliferator-activated Receptor gamma (PPARg), Pparg (gene 19016) (P37238 whole entry, looked up, the tested form may be a part): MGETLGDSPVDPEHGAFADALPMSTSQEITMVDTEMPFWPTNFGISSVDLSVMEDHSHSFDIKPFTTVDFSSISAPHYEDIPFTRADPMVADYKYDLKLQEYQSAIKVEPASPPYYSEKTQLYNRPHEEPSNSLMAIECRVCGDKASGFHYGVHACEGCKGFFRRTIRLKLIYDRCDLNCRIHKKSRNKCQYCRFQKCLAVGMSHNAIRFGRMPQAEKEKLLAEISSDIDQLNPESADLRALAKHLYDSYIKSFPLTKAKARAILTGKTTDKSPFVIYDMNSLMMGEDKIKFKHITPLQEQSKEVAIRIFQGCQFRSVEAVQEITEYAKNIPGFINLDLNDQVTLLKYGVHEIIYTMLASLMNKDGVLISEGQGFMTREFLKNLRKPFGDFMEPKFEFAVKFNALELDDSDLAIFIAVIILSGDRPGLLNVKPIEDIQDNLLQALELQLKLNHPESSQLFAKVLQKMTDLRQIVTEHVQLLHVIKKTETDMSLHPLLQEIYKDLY
Chain of human Thyroid hormone Receptor alpha (TRa), THRA (gene 7067) (P10827 whole entry, looked up, the tested form may be a part): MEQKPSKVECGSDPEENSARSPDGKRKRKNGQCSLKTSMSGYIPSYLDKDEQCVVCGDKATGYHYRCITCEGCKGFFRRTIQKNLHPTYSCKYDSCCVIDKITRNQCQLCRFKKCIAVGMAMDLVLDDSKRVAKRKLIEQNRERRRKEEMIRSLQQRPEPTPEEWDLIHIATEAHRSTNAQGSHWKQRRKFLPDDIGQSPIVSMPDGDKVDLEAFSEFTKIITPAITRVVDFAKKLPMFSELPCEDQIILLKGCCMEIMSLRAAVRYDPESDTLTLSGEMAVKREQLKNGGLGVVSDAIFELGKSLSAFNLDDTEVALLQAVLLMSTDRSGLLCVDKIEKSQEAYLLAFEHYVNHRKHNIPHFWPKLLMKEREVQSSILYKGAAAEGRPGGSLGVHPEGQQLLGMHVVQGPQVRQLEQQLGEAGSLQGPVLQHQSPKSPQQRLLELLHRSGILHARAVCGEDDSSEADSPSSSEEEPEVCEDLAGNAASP
Chain of Nuclear receptor subfamily 1 group I member 2 (Mus musculus) (O54915 whole entry, looked up): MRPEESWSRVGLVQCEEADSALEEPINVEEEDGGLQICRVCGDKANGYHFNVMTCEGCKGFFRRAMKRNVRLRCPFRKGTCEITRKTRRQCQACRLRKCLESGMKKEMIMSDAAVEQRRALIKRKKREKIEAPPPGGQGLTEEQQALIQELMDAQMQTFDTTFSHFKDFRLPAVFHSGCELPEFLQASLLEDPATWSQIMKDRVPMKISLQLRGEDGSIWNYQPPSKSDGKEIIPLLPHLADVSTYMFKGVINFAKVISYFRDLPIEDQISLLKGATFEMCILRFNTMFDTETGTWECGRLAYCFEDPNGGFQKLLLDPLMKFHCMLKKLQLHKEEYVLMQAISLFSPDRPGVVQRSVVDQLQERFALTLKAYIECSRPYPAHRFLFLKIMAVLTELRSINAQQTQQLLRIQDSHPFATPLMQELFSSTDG
Chain of Peroxisome proliferator-activated receptor gamma (Homo sapiens) (P37231 whole entry, looked up, the tested form may be a part): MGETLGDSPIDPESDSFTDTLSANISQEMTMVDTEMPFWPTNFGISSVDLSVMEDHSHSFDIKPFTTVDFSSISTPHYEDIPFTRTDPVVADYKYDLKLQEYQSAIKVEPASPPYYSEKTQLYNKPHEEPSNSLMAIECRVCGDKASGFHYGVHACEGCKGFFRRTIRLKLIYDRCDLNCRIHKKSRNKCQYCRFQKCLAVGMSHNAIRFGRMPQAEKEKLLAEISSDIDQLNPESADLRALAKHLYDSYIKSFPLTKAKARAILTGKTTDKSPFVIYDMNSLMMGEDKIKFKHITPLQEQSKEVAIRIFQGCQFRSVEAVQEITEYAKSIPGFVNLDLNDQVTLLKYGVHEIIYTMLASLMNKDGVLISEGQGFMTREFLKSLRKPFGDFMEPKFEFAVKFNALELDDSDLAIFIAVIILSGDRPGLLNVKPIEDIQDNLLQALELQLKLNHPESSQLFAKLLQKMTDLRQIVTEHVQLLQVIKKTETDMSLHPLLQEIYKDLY
Chain of zebrafish Thyroid Hormone Receptor alpha (TRa), thraa (gene 30670) (Q98867 whole entry, looked up, the tested form may be a part): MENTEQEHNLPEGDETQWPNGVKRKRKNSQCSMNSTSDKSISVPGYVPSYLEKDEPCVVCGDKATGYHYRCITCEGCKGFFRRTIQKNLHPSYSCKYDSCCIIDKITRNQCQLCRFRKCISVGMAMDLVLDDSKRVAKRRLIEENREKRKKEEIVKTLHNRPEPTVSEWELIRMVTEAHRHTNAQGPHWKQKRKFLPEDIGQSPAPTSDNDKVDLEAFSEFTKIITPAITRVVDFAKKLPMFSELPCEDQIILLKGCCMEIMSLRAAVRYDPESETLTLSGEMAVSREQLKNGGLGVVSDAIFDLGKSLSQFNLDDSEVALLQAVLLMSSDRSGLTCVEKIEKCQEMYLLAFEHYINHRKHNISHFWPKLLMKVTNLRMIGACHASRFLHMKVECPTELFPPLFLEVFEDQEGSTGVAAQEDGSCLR
Chain of frog Thyroid hormone Receptor alpha (TRa), thra-a (gene 397942) (P15204 whole entry, looked up, the tested form may be a part): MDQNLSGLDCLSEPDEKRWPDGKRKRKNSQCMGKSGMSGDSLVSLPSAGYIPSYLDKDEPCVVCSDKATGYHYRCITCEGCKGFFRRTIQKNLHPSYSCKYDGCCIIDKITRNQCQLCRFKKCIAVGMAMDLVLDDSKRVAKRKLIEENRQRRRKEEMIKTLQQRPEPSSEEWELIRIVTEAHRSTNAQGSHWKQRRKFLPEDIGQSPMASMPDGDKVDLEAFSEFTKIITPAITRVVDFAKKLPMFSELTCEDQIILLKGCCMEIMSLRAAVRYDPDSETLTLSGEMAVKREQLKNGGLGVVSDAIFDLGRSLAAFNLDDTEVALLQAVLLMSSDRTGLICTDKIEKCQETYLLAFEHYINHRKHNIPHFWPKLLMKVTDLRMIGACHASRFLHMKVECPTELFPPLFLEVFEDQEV

In the case of `CCOC(=O)C(O)(c1ccc(Cl)cc1)c1ccc(Cl)cc1`, the AC50 (in general, the concentration at which the activity in the assay is half-maximal) in experiment [1] was 17.4 µM (active) and 31.3 µM (active); in experiment [2] it was 10.6 µM (active) and 22.3 µM (active); in experiment [3], 7.9 µM (active) and 8.04 µM (active); in experiment [8] it was 100 µM (active); in experiment [9], 55.6 µM (active). For the same compound, the result in [4], in experiment [5], in [6], in experiment [7], in [9] and in [10] was inactive.
As to `CC(C)(c1ccccc1)c1ccc(O)cc1`, the compound was called inactive in experiment [1], in [2], in experiment [6], in experiment [7], in experiment [9] and in [10].
`c1cc2ccc3cccc4ccc(c1)c2c34`: the AC50 is 140 µM (active) in experiment [1]; 27.9 µM (active) in experiment [2]; 19.6 µM (active) and 15 µM (active) in [3]. In addition, the compound was classed as inactive in experiment [1], in [2], in [4], in experiment [5], in experiment [7] and in [8]. Further, the call in experiment [9] and in experiment [10] was inactive.
For the compound `CC(C)(O)C(=O)Nc1ccc([N+](=O)[O-])c(C(F)(F)F)c1`, the call in [3], in experiment [4], in experiment [6], in [7] and in experiment [9] was inactive. In experiment [10], the AC50 was 9.93 µM (active).
In the case of `CCC(=O)O[C@H]1CC[C@H]2[C@@H]3CCC4=CC(=O)CC[C@]4(C)[C@H]3CC[C@]12C`, the compound was called inactive in experiment [1], in experiment [6], in [7], in experiment [9] and in experiment [10].
For the compound `C[C@]12CCC(=O)C=C1CC[C@@H]1[C@@H]2CC[C@]2(C)C(=O)CC[C@@H]12`, the result in experiment [1], in [3], in [6], in [7], in [9] and in [10] was inactive.
For the compound `Cc1cc(-c2ccc(N)c(C)c2)ccc1N`, the AC50 is 16.2 µM (active) and 72.1 µM (active) and 100 µM (active) in experiment [1]; 27.7 µM (active) and 55.5 µM (active) in experiment [2]; 5.2 µM (active) in [3]; 10.8 µM (active) in experiment [5]. In addition, the outcome in experiment [2], in [3], in experiment [4], in experiment [5], in experiment [7] and in [8] was inactive. Further, the compound was classed as inactive in experiment [9] and in experiment [10].
As to `CC(c1ccc(O)cc1)(c1ccc(O)cc1)c1ccc(O)cc1`, the call in experiment [1], in [2], in [4], in experiment [5], in [6] and in [7] was inactive. The outcome in experiment [10] was inactive.
Take `C[C@]12CCC(=O)C=C1CC[C@@H]1[C@@H]2CC[C@@]2(C)[C@H]1CC[C@]2(C)O`: the compound was called inactive in [1], in experiment [6] and in [9].
On to `Oc1ccc(C(c2ccc(O)cc2)(C(F)(F)F)C(F)(F)F)cc1`, for which the outcome in experiment [1], in experiment [2], in experiment [3], in experiment [4], in experiment [5] and in experiment [10] was inactive. Besides, the AC50 in [2] is 33.4 µM (active).
Take `Clc1ccc(C(c2ccccc2Cl)C(Cl)(Cl)Cl)cc1` (stereo not given): the compound was called inactive in [1], in [2], in experiment [6], in experiment [9] and in experiment [10]. In addition, the AC50 in experiment [3] is 5.09 µM (active).
In the case of `ClC(Cl)=C(c1ccc(Cl)cc1)c1ccc(Cl)cc1`, the compound was called inactive in experiment [1], in experiment [2], in [3], in experiment [7] and in [10].
